Data from the supplement of paper PMC7366291.
Structures can show the parent of a compound that is named as a salt. ± gives the standard deviation or the standard deviation of the averaged measurements.

Experiments:
Conditions in all cases: 25 µM; exposure: 24-48 hpf
[1] = system: Danio rerio Tg(wt1b:EGFP) embryo, pronephros; assay: glomerular separation, fold change vs DMSO control; higher = glomeruli further apart (abnormal)
How it was run: (§1)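 Each feature value is a fold change relative to the mean of same-day DMSO-treated embryos. Embryos of the Tg(wt1b:EGFP) zebrafish line, dechorionated, received 25 μM compound in 0.5% DMSO from 24 to 48 hpf at 28.5°C, in HEPES-buffered E3 with 0.003% PTU. Distances and angles were computed by a Fiji macro from 16 manually set reference points on maximum projections of dorsal pronephros images, and values beyond 2 SD of the feature mean were removed.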

[2] = system: Danio rerio Tg(wt1b:EGFP) embryo, pronephros; assay: glomerular width (mean of left and right), fold change vs DMSO control; higher = wider glomerulus
How it was run: as §1

[3] = system: Danio rerio Tg(wt1b:EGFP) embryo, pronephros; assay: fraction of imaged embryos annotated as normal kidney; higher = less nephrotoxic; extreme values may be limits of the assay
How it was run: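 Dechorionated Tg(wt1b:EGFP) zebrafish embryos were exposed in 12-well plates to 25 μM compound in 0.5% DMSO, 5 mM HEPES-buffered E3 with 0.003% PTU, from 24 to 48 hpf at 28.5°C. Tricaine-anaesthetised larvae were oriented dorsally in agarose-filled 96-well plates, and pronephroi were imaged by widefield fluorescence (470 nm, 10 z-slices). Each embryo was manually annotated from maximum projections. The read-out is the fraction of embryos per treatment assigned to the normal-kidney category.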

[4] = system: Danio rerio Tg(wt1b:EGFP) embryo, pronephros; assay: pronephric angle neck segment to proximal convoluted tubule (mean of left and right), fold change vs DMSO control; higher = larger pronephric angle
How it was run: as §1

Structure (SMILES) | glomerular separation [1] | glomerular width [2] | fraction of imaged embryos annotated as normal kidney [3] | pronephric angle neck segment [4]
CN1CCN(c2c(F)cc3c(=O)c(C(=O)O)cn(CCF)c3c2F)CC1 [Fleroxacin] | 0.566 ± 0.3 | 0.977 ± 0.049 | 0.917 | 1.049 ± 0.0028
C[C@H]1O[C@@H](O[C@H]2[C@@H](O)C[C@H](O[C@H]3[C@@H](O)C[C@H](O[C@H]4CC[C@@]5(C)[C@H](CC[C@@H]6[C@@H]5C[C@@H](O)[C@]5(C)[C@@H](C7=CC(=O)OC7)CC[C@]65O)C4)O[C@@H]3C)O[C@@H]2C)C[C@H](O)[C@@H]1O [Digoxin] | 1.43 ± 0.52 | 1.08 ± 0.023 | 0.75 | 0.9342 ± 0.0075
NCCCC(O)(P(=O)(O)O)P(=O)(O)O [Alendronate sodium] | 0.796 ± 0.25 | 0.984 ± 0.03 | 0.833 | 1 ± 0.041
CNC(=O)c1c(I)c(C(=O)NCC(=O)Nc2c(I)c(C(=O)O)c(I)c(C(=O)NCCO)c2I)c(I)c(N(C)C(C)=O)c1I [Ioxaglic acid] | 0.975 ± 0.39 | 1.03 ± 0.037 | 0.818 | 0.982 ± 0.035
COC1=CC(=O)C[C@@H](C)[C@]12Oc1c(Cl)c(OC)cc(OC)c1C2=O [Griseofulvin] | 0.952 ± 0.29 | 1 ± 0.023 | 0.917 | 0.947 ± 0.01
CCN(CC)CCCC(C)Nc1ccnc2cc(Cl)ccc12 (centres undefined) [Chloroquine diphosphate] | 1.16 ± 0.51 | 0.959 ± 0.049 | 1 | 0.991 ± 0.019
C[C@]12CC[C@H]3C(=CCc4cc(O)ccc43)[C@@H]1CCC2=O [Equilin] | 1.59 ± 0.67 | 0.988 ± 0.038 | 0.25 | 1.17 ± 0.015
CCCCOc1cc(C(=O)NCCN(CC)CC)c2ccccc2n1 [Dibucaine] | 1.35 ± 0.37 | 0.996 ± 0.044 | 0.917 | 1.007 ± 0.0089
CC(COc1ccccc1)NC(C)C(O)c1ccc(O)cc1 (centres undefined) [Isoxsuprine hydrochloride] | 1.07 ± 0.26 | 1.08 ± 0.024 | 1 | 0.928 ± 0.029
Cc1[nH]cnc1CN1CCc2c(c3ccccc3n2C)C1=O [Alosetron hydrochloride] | 0.809 ± 0.28 | 1.027 ± 0.0085 | 0.917 | 0.977 ± 0.015
CC[C@H]1OC(=O)[C@H](C)[C@@H](O[C@H]2C[C@@](C)(OC)[C@@H](O)[C@H](C)O2)[C@H](C)[C@@H](O[C@@H]2O[C@H](C)C[C@H](N(C)C)[C@H]2O)[C@](C)(O)C[C@@H](C)/C(=N\OCOCCOC)[C@H](C)[C@@H](O)[C@]1(C)O [Roxithromycin] | 0.811 ± 0.45 | 1 ± 0.014 | 0.75 | 1.02 ± 0.03
COC(=O)C1=C(C)NC(C)=C(C(=O)OC(C)C)C1c1cccc2nonc12 (centres undefined) [Isradipine] | 4.38 ± 1.4 | 0.666 ± 0.037 | 0 | 1.007 ± 0.0069
O=C(CCCN1CCC(O)(c2ccc(Br)cc2)CC1)c1ccc(F)cc1 [Bromperidol] | 0.878 ± 0.23 | 1.03 ± 0.076 | 1 | 0.974 ± 0.038
CO[C@H]1C[C@H](O[C@H]2[C@H](C)[C@@H](O[C@@H]3O[C@H](C)C[C@H](N(C)C)[C@H]3OC(C)=O)[C@@H](C)C[C@@]3(CO3)C(=O)[C@H](C)[C@@H](OC(C)=O)[C@@H](C)[C@@H](C)OC(=O)[C@@H]2C)O[C@@H](C)[C@@H]1OC(C)=O [Troleandomycin] | 1.39 ± 0.74 | 1.12 ± 0.066 | 0.917 | 0.969 ± 0.019
Nc1nc(=S)c2ncn([C@@H]3O[C@H](CO)[C@@H](O)[C@H]3O)c2[nH]1 [Thioguanosine] | 1.01 ± 0.38 | 1.02 ± 0.012 | 0.917 | 1.03 ± 0.036
COC(=O)[C@H](c1ccccc1Cl)N1CCc2sccc2C1 [Clopidogrel] | 1.06 ± 0.52 | 0.893 ± 0.055 | 0.833 | 1.05 ± 0.054
CC(COc1ccccc1)N(CCCl)Cc1ccccc1 (centres undefined) [Phenoxybenzamine hydrochloride] | 1.05 ± 0.59 | 0.834 ± 0.03 | 0.583 | 1.15 ± 0.036
C[C@]12CC[C@@H]3c4ccc(O)cc4C[C@@H](CCCCCCCCC[S+]([O-])CCCC(F)(F)C(F)(F)F)[C@H]3[C@@H]1CC[C@@H]2O (some centres undefined) [Fulvestrant] | 1.22 ± 0.45 | 0.963 ± 0.037 | 0.833 | 0.874 ± 0.065
CC1(C)NC(=O)N(c2ccc([N+](=O)[O-])c(C(F)(F)F)c2)C1=O [Nilutamide] | 1.14 ± 0.42 | 1.13 ± 0.035 | 0.667 | 0.945 ± 0.013
CCOC(=O)O[C@]1(C(=O)COC(=O)CC)CC[C@H]2[C@@H]3CCC4=CC(=O)C=C[C@]4(C)[C@H]3[C@@H](O)C[C@@]21C [Prednicarbate] | 1.89 ± 0.71 | 1.11 ± 0.066 | 0.417 | 1.03 ± 0.058
N[C@@H]1CCCCN(c2c(F)cc3c(=O)c(C(=O)O)cn(C4CC4)c3c2Cl)C1 [Besifloxacin hydrochloride] | 0.997 ± 0.35 | 1.02 ± 0.033 | 0.833 | 1.02 ± 0.018
CC(=O)O[C@]1(C(C)=O)CC[C@H]2[C@@H]3C=C(C)C4=CC(=O)CC[C@]4(C)[C@H]3CC[C@@]21C [Megestrol acetate] | 1.27 ± 0.82 | 0.864 ± 0.029 | 0.917 | 0.9907 ± 0.0078
C=CCOC(Cn1ccnc1)c1ccc(Cl)cc1Cl (centres undefined) [Enilconazole] | 0.575 ± 0.22 | 1.12 ± 0.024 | 1 | 1.1 ± 0.062
CC(C)NNC(=O)c1ccncc1 [Iproniazide phosphate] | 0.735 ± 0.21 | 1.03 ± 0.024 | 1 | 0.9788 ± 0.0054
Cc1onc(-c2c(Cl)cccc2Cl)c1C(=O)N[C@@H]1C(=O)N2[C@@H]1SC(C)(C)[C@@H]2C(=O)O [Dicloxacillin sodium salt hydrate] | 1.24 ± 0.43 | 1.009 ± 0.0084 | 0.818 | 0.998 ± 0.017
CC(C)NCC(O)COc1ccc(COCCOC(C)C)cc1 (centres undefined) [Bisoprolol fumarate] | 1.2 ± 0.41 | 1.07 ± 0.03 | 0.583 | 0.999 ± 0.083
